High-throughput results: PubChem BioAssay, several laboratories
ADAM17 inh: ADAM17 inhibitors, primary screen, biochemical, QFRET; 0.83% of 370,000 active; inhibition, % at 6.95 µM; recombinant ADAM17, EDANS/DABCYL FRET peptide cleavage;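 active means inhibition above the mean of compounds lying between control limits plus 3 SD, set per campaign, cut at about 8.5% in these data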;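 further: 0% = DMSO-only wells as the low control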
Target sequence (P78536 215-824 limits assumed): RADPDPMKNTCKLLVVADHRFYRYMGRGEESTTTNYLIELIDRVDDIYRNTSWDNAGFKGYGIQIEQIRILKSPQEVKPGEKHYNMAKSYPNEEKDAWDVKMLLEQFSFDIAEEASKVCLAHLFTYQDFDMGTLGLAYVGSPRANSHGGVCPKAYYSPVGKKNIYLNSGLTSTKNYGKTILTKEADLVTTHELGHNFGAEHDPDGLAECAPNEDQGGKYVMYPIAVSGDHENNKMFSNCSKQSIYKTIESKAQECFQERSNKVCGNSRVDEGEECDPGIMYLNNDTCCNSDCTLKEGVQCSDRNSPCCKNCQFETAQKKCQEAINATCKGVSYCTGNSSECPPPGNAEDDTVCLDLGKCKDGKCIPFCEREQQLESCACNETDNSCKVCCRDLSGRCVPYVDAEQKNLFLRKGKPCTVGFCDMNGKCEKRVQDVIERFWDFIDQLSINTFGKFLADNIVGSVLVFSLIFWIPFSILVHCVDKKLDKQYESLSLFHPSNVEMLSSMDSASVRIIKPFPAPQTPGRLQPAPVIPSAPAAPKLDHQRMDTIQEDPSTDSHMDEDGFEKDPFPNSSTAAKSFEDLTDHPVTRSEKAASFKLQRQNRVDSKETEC
DSG3 Ab inh: inhibitors of pemphigus antibody binding to DSG3, primary screen, biochemical, bead-based, flow cytometry, scFv-GFP. binding (percent of control), % at 10 µM. AID 588358, 2011. DSG3-coupled beads, scFv-anti-DSG3-GFP binding; hits give low values. 0.48% of 310,000 active. Desmoglein-3 (Homo sapiens), P32926;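 active means binding more than 3 SD below its plate's average and above zero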;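 further: hits lower antibody fragment binding to DSG3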
rCAG binder: binders of r(CAG) RNA repeats, primary screen, biochemical, fluorescence | r(CAG) RNA repeat, TO-PRO-1 dye displacement fluorescence | inhibition, % at 3 µM | 1.3% of 370,000 active | AID 651821, 2012;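 active means inhibition above the plate cutoff, the mean of all test compounds on that plate plus 3 SD, cut at about 35% in these data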;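 further: 0% = DMSO alone and 100% = 100 µM mitoxantrone as full dye displacement; higher means more dye released from RNA so lower well fluorescence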
MPTP inh: mitochondrial permeability transition pore inhibitors, primary screen, biochemical, isolated mouse mitochondria, absorbance. Ca2+ swelling absorbance, 30 min. inhibition, % at 10 µM. 1.4% of 360,000 active. AID 602449, 2012;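 active means inhibition of 50% or more, scaled per plate between neutral and stimulator controls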;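 further: 0% = DMSO wells given calcium and 100% = 1 mM EGTA wells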
ADAM10 inh: human ADAM10 inhibitors, primary screen, biochemical, QFRET, HTS | Disintegrin and metalloproteinase domain-containing protein 10 (Homo sapiens), O14672 | recombinant ADAM10, EDANS/DABCYL FRET peptide cleavage, 3 h | inhibition, % at 7 µM | 0.62% of 370,000 active;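 active means inhibition above a per-campaign cutoff equal to the mean of compounds falling between control-based bounds plus 3 SD, cut at about 20% in these data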;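 further: 0% = DMSO wells while the 100% control is not disclosed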
KLK7 zymogen act: proKLK7 zymogen activators, primary screen, biochemical, fluorescence intensity; Kallikrein-7 (Homo sapiens), P49862; purified proKLK7, EDANS-DABCYL substrate fluorescence; 100% is mature enzyme control, 0% vehicle; activation, % at 7 µM; 0.9% of 370,000 active; AID 652039, 2013;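 active means activation above the mean of all tested compounds plus 3 SD, computed per campaign excluding outliers beyond control limits, cut at about 13% in these data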
The depositor's hits bear a star; / = no result shown. Rows were chosen to be rich in hits. Some 4.7% of all compounds tested hit in one or more screens of this group.

SMILES | ADAM17 inh | DSG3 Ab inh | rCAG binder | MPTP inh | ADAM10 inh | KLK7 zymogen act
CC(N=C1NS(=O)(=O)c2ccccc21)C(=O)NCCCc1ccccc1 (stereo not drawn) | -4 | 106 | 0 | 2 | -3 | 0
C[C@@H]1ON(C)[C@H]2C[C@H]3c4[nH]c5c(-c6ccccc6F)cccc5c4CCN3C(=O)[C@@H]12 | -61 | / | 3 | / | -215 | -3
O=C(/C=C/c1ccccc1Cl)Nc1ccccc1 | 2 | 103 | -1 | 24 | 13 | 1
O=C1c2ccc(-c3ccc(F)cc3OCc3ccccc3)cc2S(=O)(=O)c2cccc(C(=O)N3CCN(c4ncc(Br)cn4)CC3)c21 | -1 | 89* | 21 | -2 | 4 | 0
N#Cc1c(SCC(=O)Nc2ccccc2)nsc1SCC(=O)Nc1ccccc1 | -1 | 67* | -1 | 5 | -5 | 0
CC(C)Oc1ccc(C(=O)OCC(=O)NC2CCCCCC2)cc1 | 3 | 85 | -2 | -3 | -1 | 1
CCCC1CCC(c2ccc(OCC)cc2)=CC1=O (stereo not drawn) | -2 | 111 | 0 | -2 | 7 | 0
Cc1ccccc1Oc1ccc(NC(=O)C2CC=CCC2C(=O)O)cc1 (stereo not drawn) | 0 | 101 | 3 | 0 | 2 | 0
NS(=O)(=O)c1ccc(N/N=C/c2ccc3c(c2)OCO3)c([N+](=O)[O-])c1 | 0 | 31* | 4 | 5 | 7 | 0
CC(=O)c1c(C)oc2ccc(N(C(=O)c3ccncc3)S(=O)(=O)c3ccccc3)cc12 | -2 | 116 | -4 | 0 | 2 | -1
CCSc1nnc(NC(=O)CSc2nnc(CNC(=O)c3ccc(OC)cc3)o2)s1 | -4 | -2.6* | 0 | 0 | -5 | 0
Cc1cccc(NC(=O)[C@H](Cc2ccccc2)NC(=O)OCc2ccccc2)c1 | 0 | -3.4* | -3 | 0 | -4 | 0
Cc1ccc(Nc2ncc3c(=O)[nH][nH]c(=O)c3n2)cc1 | -7 | / | 2 | 0 | -3 | 0
COc1cccc(/C=N/NC(=O)CSc2ccccc2C)c1O | -2 | 95 | 2 | 2 | -4 | -3
O=C(Nc1nc(-c2cccs2)cs1)c1cccc(S(=O)(=O)N2CCCCC2)c1 | 16* | 99 | 15 | 1 | 38* | -3
O=c1ccn2c(n1)OC1CC2OC1COC(c1ccccc1)(c1ccccc1)c1ccccc1 (stereo not drawn) | 4 | / | 3 | / | 7 | 0
COC(=O)C1CN(CC(C)C)CCS(=O)(=O)N1Cc1ccc(OC)cc1 (stereo not drawn) | -2 | / | -2 | / | 4 | 0
CN(C)S(=O)(=O)c1cccc(NC(=O)COC(=O)c2cc3ccccc3oc2=O)c1 | -24 | 71* | 3 | 2 | -53 | -2
Nc1cccc(-c2nc3cc(S(=O)(=O)c4ccc5oc(-c6cccc(N)c6)nc5c4)ccc3o2)c1 | -12 | 77* | 3 | 2 | -61 | 0
CCC(C)Nc1nc(C)nc2c1oc1ccccc12 (stereo not drawn) | -8 | / | -6 | 27 | -15 | 0
Cn1c(=N)n(CC(O)c2ccco2)c2ccccc21 (stereo not drawn) | -3 | 108 | 2 | 14 | 5 | 1
CC(C)(C)C1CCc2c(sc(NC(=O)c3ccco3)c2C(N)=O)C1 (stereo not drawn) | -4 | / | 1 | 13 | -3 | -1
CCN=C1S/C(=C/c2ccc(-c3ccc(Cl)cc3C(=O)O)o2)C(=O)N1CC | -3 | 90 | 55* | 2 | 1 | 1
O=C(NCC1COc2ccccc2O1)c1cccc(S(=O)(=O)N2CCCCC2)c1 (stereo not drawn) | 3 | / | 2 | 0 | 5 | 0
CCOC(=O)CN1N=C(c2ccc(Cl)cc2)CCC1=O | -3 | 66* | -2 | 2 | 1 | -1
SMILES | ADAM17 inh | DSG3 Ab inh | rCAG binder | MPTP inh | ADAM10 inh | KLK7 zymogen act
S=c1[nH]nc(COc2ccccc2)n1/N=C/C=C/c1ccco1 | -7 | 81* | 21 | 3 | 3 | 0
COc1ccc(C2=NS(=O)(=O)N(C)C(C(=O)NCc3ccc4c(c3)OCO4)=C2)cc1OC | 3 | 63* | 8 | -2 | -1 | 0
CCn1cc(C2C3=C(CC(C)(C)CC3=O)N(c3ccc(C)cc3)C3=C2C(=O)CC(C)(C)C3)c(C)n1 | -6 | 95 | -2 | 1 | -14 | -1
Cc1ccc(NC(=O)c2cc(S(=O)(=O)N3CCCC3)cn2C)cc1C | -3 | 18* | 2 | -1 | -6 | 0
Cc1ccccc1-n1nc2c(c1NC(=O)c1ccc(Br)o1)CSC2 | / | 87* | / | 0 | / | /
CNc1nc(-c2ccccc2)[n+](-c2ccc(C)cc2)s1 | -2 | 1.4* | 2 | -40 | 3 | 0
CCOC(=O)N1CCC(Nc2c(Nc3ccc(F)cc3)c(=O)c2=O)CC1 | 1 | 105 | 0 | 6 | -10 | 0
Cc1ccc(-c2csc(/C(C#N)=C(\O)CN3CCN(C(=O)c4ccco4)CC3)n2)cc1 | -1 | 103 | 62* | -13 | 6 | 0
CCOc1ccc(NC(=O)Nc2nc3ccc(S(C)(=O)=O)cc3s2)cc1 | -5 | 105 | 39* | 13 | -3 | 0
Cc1ccc(S(=O)(=O)N2CCCC(C(=O)NCc3ccco3)C2)cc1 (stereo not drawn) | 2 | / | 2 | / | 4 | 0
CCOc1ccc(/C=N/n2c(-c3ccccc3)n[nH]c2=S)cc1 | 0 | 112 | 18 | 0 | 0 | 0
COc1cccc(-c2cc(C(=O)Nc3ccc(N(C)C(C)=O)cc3)c3cc(Br)ccc3n2)c1 | 8 | 93 | 12 | 11 | 20* | -4
CC1(C)Cc2nc3sc4c(=O)[nH]cnc4c3cc2CS1 | -3 | 80* | 4 | 5 | -13 | -5
COC(=O)CSc1nc2nc(-c3cccs3)cc(C(F)(F)F)c2c(=O)[nH]1 | -37 | 106 | 1 | 0 | -124 | 1
CCCCOC(=O)CSc1nc(N)c(C#N)c(-c2ccc(OC)cc2)c1C#N | -2 | -28* | 0 | 0 | -3 | 0
O=C(c1cnn(-c2nc3ccccc3s2)c1)c1ccccc1O | -6 | 8.3* | 0 | 2 | 3 | 1
CCOC(=O)c1[nH]c2c(c1-c1ccccc1)C(=O)CC(c1ccc(OCC)cc1)C2 (stereo not drawn) | -1 | -0.8* | 3 | -1 | -3 | 0
COC(=O)[C@]12C[C@H](CC(=O)NCCC(C)C)C(=O)N(Cc3ccc(Cl)cc3Cl)C1=C[C@H](COCc1ccccc1)O[C@@H]2C | 3 | / | 1 | / | 8 | 0
